From PubChem BioAssay (NCI)
About 83,000 compounds went through this panel and 20% of them were active in at least one assay; those are over-represented in the sample as a whole.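 Compound tested at a single concentration for 48 hours in 96-well plates; a percent growth value below 10 was scored as active.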 The source made the active and inactive calls.

Test system: HL-60(TB) leukemia
Experiment: NCI-60 one-dose screen, 48 h (100 = growth as untreated, 0 = no growth, -100 = all killed)
Settings: 10 µM unless noted

SMILES | growth
O=c1c2cc(F)ccc2sc2c(NCCCN3CCCC3)nc3ccccc3c12 | 13.9% (inactive)
COc1cc2nc(SCc3cc(OC)c(OC)c(OC)c3)n(Cc3ccccc3)c(=O)c2cc1OC | 11.9% (inactive)
COc1ccc2nc3cc(Cl)ccc3c(N3CCN(c4nccc(Nc5ccc(Cl)cc5)n4)CC3)c2c1 | 48% (inactive)
Nc1ncc(-c2cnn(C3CCNCC3)c2)cc1-c1nc2cc(Cl)ccc2o1 | -71.3% (active)
OCCc1ccc(Cl)cc1 | 104% (inactive)
COc1cccc2cc(-c3cc4ccccc4[nH]3)/c(=N/C(=S)Nc3ccc(C)cc3)oc12 | 98.1% (inactive)
Cc1ccc(NC(=O)Nc2cccnc2)cc1NC(=O)Nc1cccnc1 | 71.1% (inactive)
CC(C)OC(=O)c1ccc([N+](=O)[O-])cc1 | 121% (inactive)
Cn1c2ccccc2c2c3c(c4c5ccccc5n(CCCCCC#N)c4c21)C(=O)N(O)C3=O | -22.3% (active)
CCOC(=O)C1=NN(c2ccc(Cl)cc2)C2C3N(c4ccc(Cl)cc4)N=C(C(=O)OCC)N3c3ccccc3N12 (stereo not given) | -67.8% (active)
CCCCCCCCCCCCCCCCCC1=NCCN1CCNC(C)=O | 79.2% (inactive)
CCc1nnc(NC(=O)c2nnn(-c3ccccc3)c2-c2ccco2)s1 | 79.9% (inactive)
CCN(CC)CCN1C(=O)c2cccc3c(/C=C/CN4C(=O)c5cccc6cccc(c56)C4=O)ccc(c23)C1=O | 83.4% (inactive)
CC1(c2ccccc2)CO1 (stereo not given) | 105% (inactive)
COc1cc(C2=NN(c3ccc(S(N)(=O)=O)cc3)C(c3ccc(Cl)cc3)C2)cc(OC)c1OC (stereo not given) | -25.8% (active)
CC(C)(C)c1cc(C=O)cc(C(C)(C)C)c1O | -23.5% (active)
CNC(=O)c1cc(Oc2ccc3c(c2)sc2nc(-c4ccc(Cl)c(C(F)(F)F)c4)cn23)ccn1 | 35.8% (inactive)
CN1CCN(C(=O)C(C)(C)c2ccc(C(=O)Nc3cn4cc(-c5ccncc5)ccc4n3)cc2)CC1 | 7.51% (active)
Fc1ccc(CNc2c3ccccc3nc3ccccc23)cc1F | 34.5% (inactive)
OC(CBr)c1ccnc2ccccc12 (stereo not given) | 100% (inactive)
N#CC1CCc2c(c(-c3ccc4nc(N)sc4c3)nc3ccc4[nH]ncc4c23)C1 (stereo not given) | 34.9% (inactive)
COc1cccc(-c2nc3sccn3c2-c2ccnc(NCCNC(=O)Nc3cccc(C(F)(F)F)c3)n2)c1 | 62.8% (inactive)
C[Si](C)(C)C(c1ccccc1)c1ccccc1 | 80.5% (inactive)
CNc1ncc(-c2ccc(C(F)(F)F)cc2)c(NC2CCCCCC2)n1 | 57% (inactive)
COc1ccc(C(=O)CSc2nnc(-c3cc(-c4ccccc4)nc4ccccc34)o2)cc1 | 111% (inactive)
